Measurements from PubChem BioAssay AID588850 (Sanford-Burnham Center for Chemical Genomics, 2011).
“And” between values parts separate entries of the source, which are not always exact repeats. Identical values can stand only once. Screen size: about 360,000 compounds; about 3,100 (0.86%) were called active. For the sample, actives were picked, then their nearest neighbours and some compounds at random. Values without a mark were called inactive.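 How the source made its calls: active means at least 50% inhibition at 5 µM, scaled per plate between neutral and stimulator controls; inactive means the rest.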

Experiment: inhibitors of PAF-induced NF-kB signaling, primary screen, cell-based, GFP fluorescence, uHTS (AID 588850);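 further: PAF is a Pseudomonas aeruginosa culture filtrate used as stimulus; plate controls were PAF-stimulated DMSO wells for no effect and unstimulated DMSO wells for full effect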
Settings: KKLEB NF-kB-GFP reporter, GFP fluorescence overnight, at 5 µM, active compounds read high

Compound	inhibition
O=C(NCc1nnc(SCC(=O)N2CCC(Cc3ccccc3)CC2)o1)c1ccco1	13.2%
Cc1noc(C)c1C(=O)N1CCC1(C)C(=O)NS(=O)(=O)c1ccc(C#N)cc1 (centres undefined)	1.8%
COc1ccc(C(CC(=O)c2ccccc2)S(=O)(=O)c2ccccc2)cc1 (centres undefined)	-3.5%
CN1CCCN(C(=O)C2CCCCC2)CC1	-5.1%
CCC1=C(OC(=O)N(CC)CC)N2C(=O)OC(=NCC3CC3)[C@]2(C)[C@H]2C1=CC[C@H]1C(=O)N(CC(=O)OC)C(=O)[C@H]12	7.9%
Cc1nc2ccccn2c(=O)c1NC(=O)c1ccc(Br)o1	11.6%
CC(C(=O)Nc1ccccc1-c1ccccc1)N1CCOCC1 (centres undefined)	14.5%
O=C(Nc1ccc(-n2cccn2)cc1)C1CCN(Cc2ccsc2)CC1	9.7%
Cc1nc2sccn2c(=O)c1S(=O)(=O)NCCc1ccccc1	-12.2%
CCOC(=O)CSc1ccccn1	-2.8%
Cc1cccc(C)c1Cn1c(C)c(C(=O)NCc2cccc(Cl)c2)sc1=O	10.9%
CCOC(=O)C1=CC[C@@H](c2ccccc2)N(S(=O)(=O)c2ccc(C)cc2)[C@H]1c1ccc(CC)cc1	11.8%
CCOC(=O)CN1CC23C=CC(O2)C(C(=O)Nc2ccc(F)cc2)C3C1=O (centres undefined)	-8.9%
CCCOc1ccc(-c2c(C(=O)N/N=C/c3ccco3)nnn2-c2nonc2N)cc1	-21.8%
CC(C)(C)NC(=O)Cn1c(SCC(=O)Nc2nccs2)nc2ccccc21	-6.3%
COc1ccc(NC(C(=O)Nc2cccc(C(C)=O)c2)c2ccccc2)cc1 (centres undefined)	-4.2%
O=C(O)c1cc(S(=O)(=O)N(Cc2ccccc2)c2cccc(C(F)(F)F)c2)ccc1Cl	-4.7%
CCC(C(=O)NCc1cccnc1)n1nc(C)c2sc3ccccc3c2c1=O (centres undefined)	9.9%
CCOC(=O)C1(CCOC)CCN(Cc2cc3ccccc3s2)CC1	11.7%
CCC12CN3CC(CC)(CN(C1)C31C(=O)N(C)c3ccc(C)cc31)C2=O (centres undefined)	8.9%

Compound	inhibition
COc1ccc(-c2cc(C(=O)NCCCN3CCCC3=O)c3ccccc3n2)cc1OC	-14%
CC(C)(C)C1CCC(C(=O)NCC(c2cccs2)N2CCOCC2)CC1 (centres undefined)	21.5%
CC1=C(C)CC(C(=O)NNC(=O)c2ccccc2O)C(C(=O)O)C1 (centres undefined)	-2.9%
Cc1nnc(NC(=O)CCC(=O)N2CCC(C)CC2)s1	8.8%
CCCCn1c(N)c(N(CC(C)C)C(=O)c2ccc(Br)o2)c(=O)[nH]c1=O	-29%
COc1cc(NC(=O)c2[nH]cnc2C(N)=O)cc(C(=O)Nc2cccc(C(F)(F)F)c2)c1	53.2% (active)
Cn1cc([N+](=O)[O-])c(C(=O)Nc2ccc3c(c2)OCCO3)n1	15.1%
CC1(C(=O)O)CCCN(C(=O)/C=C/c2ccccc2)C1 (centres undefined)	-1.6%
OC[C@@H]1CN(Cc2ccc(-c3ccccc3)cc2)C[C@H](n2cnc3c(NC4CCCC4)ncnc32)O1	-0.3%
CC1CCN(C(=O)c2ccccc2NC(=O)Cc2ccccc2)CC1	16.1%
COc1ccc(CN(C)C(=O)c2cc(-c3ccc(C)cc3C)nc3ccccc23)c(OC)c1OC	67.1% (active)
CN(C)S(=O)(=O)c1ccc(N2CCCC2)c(C(=O)Nc2ccc(Br)cc2F)c1	21.3%
O=c1c2cc(Br)ccc2nc(-c2cccc(Cl)c2)n1O	-1.4%
CCOC(=O)CSc1nnc(CNC(=O)Cc2ccccc2)n1-c1ccccc1OC	1.5%
COc1ccccc1-n1nnnc1S(=O)(=O)Cc1ccc(Cl)cc1	85.9% (active)
CCOC(=O)c1c(C)oc2cc(Br)c(OCC(N)=O)cc12	-3.8%
COc1cc(OC)cc(C(=O)N[C@H](C(=O)OCC(=O)NC(C)c2ccccc2)C(C)C)c1 (some centres undefined)	21.2%
COc1ccccc1CN(C)c1nnnn1-c1ccccc1	-3.9%
CCOC(=O)N1CCN(S(=O)(=O)c2ccc3c(c2)C(C)C(=O)N3)CC1 (centres undefined)	-4%
COc1ccc(-c2cc(C(=O)n3cnc4ccccc43)c3ccccc3n2)cc1	5.5%

Compound	inhibition
CC[C@]1(O)CC2CN(CCc3c([nH]c4ccccc34)[C@@](C(=O)OC)(c3cc4c(cc3OC)N(C=O)[C@H]3[C@@](O)(C(=O)OC)[C@H](OC(C)=O)[C@]5(CC)C=CCN6CC[C@]43[C@@H]65)C2)C1 (some centres undefined)	53.6% (active)
CC1(C(=O)NS(=O)(=O)c2ccccc2)CCN1C(=O)c1ccccc1 (centres undefined)	-17.7%
O=C(CCS(=O)(=O)Cc1ccccc1F)NCCCN1CCCCC1	5%
Cc1ccc(NC(=O)c2ccc(CSc3ncnc4nc[nH]c34)cc2)c(C)c1	-2.8%
C=C(C)C(=O)O[C@H]1C/C(C)=C\C(=O)/C=C(\C)[C@H](O)[C@@H]2OC(=O)C(=C)[C@@H]21	74.1% (active)
C[C@]12C=CC(=O)C=C1CC[C@@H]1[C@@H]2C(=O)C[C@@]2(C)[C@H]1CC[C@]2(O)C(=O)CO	21.5% and 6.7%
NC1=NOC(=O)C1C1CCCCC1 (centres undefined)	25.2%
CCc1ccc(NC(=O)Nc2ccncc2)cc1	16.4%
FC(F)Oc1ccc(NC(=S)NCc2ccco2)cc1Cl	-1.9%
O=C(CCl)Nc1cccc(CP(=O)(c2ccccc2)c2ccccc2)c1	58% (active)
COc1ccc(N2CCN(C(=O)COc3ccc4c(C)cc(=O)oc4c3)CC2)cc1	-21.4%
CC[C@H]1CN2CCc3cc(OC)c(OC)cc3[C@@H]2C[C@@H]1C[C@H]1NCCc2cc(OC)c(OC)cc21	82.5% (active)
O=C(O)c1ccc2c(=O)n3c(nc2c1)/C(=C/c1ccc(Cl)c([N+](=O)[O-])c1)CC3	-4%
COc1ccc(C(CCN(Cc2ccc(OC)c(OC)c2)C(=O)CCl)c2ccccc2)cc1 (centres undefined)	82.6% (active)
COc1cccc(-c2nn(-c3ccccc3)cc2/C=C(\C#N)C(=O)NCCCn2ccnc2)c1	-21.2%
Cc1oc2c(c1C(=O)N1CCOCC1)C(=O)c1ccccc1C2=O	72.2% (active)
Cc1cccc(CS(=O)(=O)c2ncc(Cl)c(C(=O)Nc3ccc(F)cc3)n2)c1	81.7% (active)
COc1ccccc1N1CCN(C(=O)c2cc(=O)c3cc(C)cc(C)c3o2)CC1	51% (active)
O=C(CCl)Nc1ccc(Sc2ccc(NC(=O)CCl)cc2)cc1	93.7% (active)
